Measured values published in PubChem BioAssay (NCI).
Compounds without any hit were thinned out: in the full panel of roughly 83,000, 20% have a hit.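 Values shown are percent growth following 48 h exposure of cells in 96-well plates to a single concentration of compound; below 10 was considered active.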 Activity calls are given as the source filed them.

Columns and labels:
Assay in all cases: NCI-60 one-dose screen, 48 h (100 = growth as untreated, 0 = no growth, -100 = all killed)
Details in all cases: 10 µM unless noted
[1] = tested on: SK-MEL-2 melanoma
[2] = tested on: EKVX NSCLC
[3] = tested on: SN12C renal
[4] = tested on: UO-31 renal
[5] = tested on: TK-10 renal
[6] = tested on: ACHN renal
[7] = tested on: CAKI-1 renal
[8] = tested on: CCRF-CEM leukemia
[9] = tested on: MOLT-4 leukemia
[10] = tested on: SR leukemia
[11] = tested on: RPMI-8226 leukemia
[12] = tested on: OVCAR-8 ovarian
[13] = tested on: OVCAR-5 ovarian
[14] = tested on: OVCAR-4 ovarian
[15] = tested on: SK-OV-3 ovarian
[16] = tested on: IGROV1 ovarian
[17] = tested on: OVCAR-3 ovarian
[18] = tested on: HS 578T breast
[19] = tested on: NCI/ADR-RES ovarian

Measured: growth

CC1(C)CC[C@]2(C(=O)O)CC[C@]3(C)C(=CC[C@@H]4[C@@]5(C)Cc6c([nH]c7ccccc67)C(C)(C)[C@@H]5CC[C@]43C)[C@@H]2C1
inactive: [1] 72.6% | [2] 34.3% | [3] 42.8% | [4] 32.7% | [5] 31.3% | [6] 18.2% | [7] 17.5% | [8] 30.6% | [9] 32.3% | [10] 41.3% | [11] 23.2% | [12] 35% | [13] 80.9% | [14] 36.8% | [15] 62.4% | [16] 58% | [17] 37.2% | [18] 75.2% | [19] 34.2%

c1ccc2c(-c3c[nH]c4ccccc34)c3c(cc2c1)[nH]c1ccccc13
inactive: [1] 50.6% | [2] 77.4% | [3] 80.8% | [4] 58.3% | [5] 94.1% | [6] 62.1% | [7] 63% | [8] 43.9% | [9] 38.2% | [10] 29.4% | [11] 54.5% | [12] 90.7% | [13] 96% | [14] 57.8% | [15] 84.5% | [16] 69% | [17] 59.3% | [18] 84.1% | [19] 56.6%

COc1cc(NC(C)CCCNC(=O)CCC(=O)NCCCNCCCCCCCCNCCCNC(=O)CCC(=O)NCCCC(C)Nc2cc(OC)cc3cccnc23)c2ncccc2c1 (stereo not given)
inactive: [1] 78.4% | [2] 79.6% | [3] 42.9% | [4] 91.4% | [5] 82.6% | [6] 88.9% | [7] 95.1% | [8] 58.9% | [9] 76.4% | [10] 107% | [11] 53.5% | [12] 70.6% | [13] 66.8% | [14] 18.1% | [15] 97.9% | [16] 59.1% | [17] 39.8% | [18] 75% | [19] 91.7%

COc1cc2c(=O)n(CCCN(C)C)c3c4cc5c(cc4ccc3c2cc1OC)OCO5
active: [9] -9.29% | [10] 9.59% | [11] 6.97%
inactive: [1] 89% | [2] 85% | [3] 50.4% | [4] 41.9% | [5] 84.5% | [6] 36.8% | [7] 62% | [8] 13.8% | [12] 48.3% | [13] 112% | [14] 69.9% | [15] 102% | [16] 31.9% | [17] 65.5% | [18] 67.1% | [19] 53.5%

N#CC(C#N)=Cc1cc2ccccc2nc1Oc1ccc(C(F)(F)F)cc1
active: [8] 0.288% | [11] 3.66%
inactive: [1] 103% | [2] 84.1% | [3] 91.9% | [4] 43.8% | [5] 114% | [6] 88.7% | [7] 67.7% | [9] 54.8% | [10] 30.8% | [12] 92.5% | [13] 102% | [14] 99.7% | [15] 88.6% | [16] 79.3% | [17] 101% | [18] 96.9% | [19] 92.5%

COc1cc(/C(C)=C(\c2ccc(Cl)cc2)c2ccc(OCCN(C)C)cc2)ccc1F
active: [10] 0.487%
inactive: [1] 104% | [2] 81.2% | [3] 73.8% | [4] 47.5% | [5] 72.1% | [6] 87.4% | [7] 62.7% | [8] 49.5% | [9] 42.4% | [11] 12.2% | [12] 73.9% | [13] 75.3% | [14] 45.9% | [15] 111% | [16] 35.3% | [17] 59.4% | [18] 71.7% | [19] 69.4%

O=S(=O)(NCCNc1nccc(-c2c(-c3cccc(F)c3)nc3sccn23)n1)c1ccc(Br)cc1
active: [16] 8.47%
inactive: [1] 71.7% | [2] 59.5% | [3] 42.9% | [4] 21.2% | [5] 68.8% | [6] 30.2% | [7] 35.1% | [8] 51% | [9] 35.7% | [10] 31.7% | [11] 58% | [12] 45.5% | [13] 83.6% | [14] 47% | [15] 77.3% | [17] 62.4% | [18] 63.6% | [19] 61.8%

O=C(/C=C(/C=C/c1coc2ccccc12)OB(F)F)/C=C/c1coc2ccccc12
inactive: [1] 91.6% | [2] 108% | [3] 97.4% | [4] 87.7% | [5] 117% | [6] 101% | [7] 105% | [8] 72.6% | [9] 85.5% | [10] 48.8% | [11] 84.9% | [12] 87.7% | [13] 113% | [14] 107% | [15] 122% | [16] 97.5% | [17] 58.2% | [18] 91.4% | [19] 102%

COc1ccc(C/C(=C(\C)c2ccc(OCCN3CCCC3)cc2)c2ccc(OCCN3CCCC3)cc2)cc1
inactive: [1] 102% | [2] 81.3% | [3] 73.8% | [4] 53.4% | [5] 87.3% | [6] 54.1% | [7] 80.7% | [12] 64.9% | [13] 77.8% | [14] 81.5% | [15] 90.8% | [16] 64.1% | [17] 29% | [18] 66.7% | [19] 78.3%
active: [8] 0.621% | [9] -17.5% | [10] -32.6% | [11] -20.6%

COc1ccccc1/C(C)=N/NC(=O)CSc1nc2ccccc2c(=O)n1Cc1ccc(S(N)(=O)=O)cc1
inactive: [1] 106% | [2] 85.6% | [3] 102% | [4] 77.3% | [5] 96.1% | [6] 105% | [7] 85.4% | [8] 94.5% | [9] 97% | [10] 96.1% | [11] 99.5% | [12] 98.7% | [13] 97.9% | [14] 94.9% | [15] 115% | [16] 102% | [17] 108% | [18] 85.4% | [19] 99.5%

COc1ccc(C(=O)c2cc(C)c(OC)c(C)c2)c(OC)c1OC(=O)C(Cl)Cl
active: [15] -2.06% | [17] -4.52% | [19] -3.92%
inactive: [1] 24.4% | [2] 58.4% | [3] 30.1% | [4] 35.3% | [5] 50.9% | [6] 18.3% | [7] 39.8% | [8] 11.1% | [9] 20.7% | [10] 16% | [11] 23.4% | [12] 10.1% | [13] 45.2% | [14] 46.7% | [16] 22.3% | [18] 20.5%

COC(=O)/C=C1\S/C(=N\NC(=O)c2cc3ccc2/C=C\c2ccc(cc2)/C=C\3)N(Cc2ccccc2)C1=O
active: [8] 3.83% | [9] 1.09% | [10] -14.7% | [11] -47%
inactive: [1] 85.6% | [2] 77.7% | [3] 61.2% | [4] 45% | [5] 95.5% | [6] 46.1% | [7] 65.8% | [12] 71.6% | [13] 65.3% | [14] 44.6% | [15] 133% | [16] 42.3% | [17] 20.3% | [18] 87.4% | [19] 70.4%

O=C(c1nc2ccccc2[nH]1)C1C(c2ccc(Cl)cc2)C2CC3CCCC[C@H]3N2[C@@]12C(=O)Nc1cc(Cl)ccc12 (stereo not given in full)
active: [9] 7.41%
inactive: [1] 66.7% | [2] 34.5% | [3] 48% | [4] 20.1% | [5] 46.4% | [6] 40.5% | [7] 20.6% | [8] 30.2% | [10] 39% | [11] 16.8% | [12] 61.3% | [13] 56% | [14] 24.4% | [15] 71.4% | [16] 32% | [17] 35% | [18] 73.2% | [19] 50.5%

CN(C)c1ccc(C2C(C#N)=C(/N=C/c3ccccc3)Oc3c2ccc2ccccc32)cc1 (stereo not given)
inactive: [1] 70.8% | [2] 73.4% | [3] 78% | [4] 50.6% | [5] 144% | [6] 71.6% | [7] 20.7% | [8] 66.7% | [9] 67.7% | [10] 17.7% | [11] 70.6% | [12] 89.6% | [13] 99.5% | [14] 97.4% | [15] 66.8% | [16] 49.8% | [17] 43.7% | [18] 66.7% | [19] 54.4%

COc1ccc2c(c1)C(=O)CC(c1ccccc1OC)O2 (stereo not given)
inactive: [1] 102% | [2] 73.2% | [3] 94.6% | [4] 96.9% | [5] 169% | [6] 101% | [7] 89.2% | [8] 109% | [9] 81% | [10] 89.3% | [11] 105% | [12] 100% | [13] 108% | [14] 102% | [15] 104% | [16] 79.3% | [17] 117% | [18] 101% | [19] 86%
